Assay results: PubChem BioAssay (NCI)
“And” between values parts separate entries of the source, which are not always exact repeats. Equal values may be shown once. This is part of a sample that, as a whole, favours compounds with a hit. Of some 83,000 tested, about 20% had one in any assay.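 Values shown are percent growth following 48 h exposure of cells in 96-well plates to a single concentration of compound; below 10 was considered active.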 The source made the active and inactive calls.

These compounds were tested on U251 CNS (assay: NCI-60 one-dose screen, 48 h (100 = growth as untreated, 0 = no growth, -100 = all killed)). Settings: 10 µM.
Method: Growth inhibition of the U251 human tumor cell line is measured as a screen for anti-cancer activity. Cells are grown in 96 well plates and exposed to the test compound for 48 hours. Compounds are tested at a single concentration, which is 10^-5 M for most compounds. The reported endpoint is percent growth (GI% or GIPRCNT), where numbers from 0 - 100% represent growth inhibition, and numbers from -100% - 0 represent cell death. For example, a value of 40 represents 60% growth inhibition. A value of 0 means no net growth occurred over the course of the experiment. A value of -40 indicates 40% of cells at the beginning of the experiment died by the end of the experiment. A value of -100 means all cells are dead at the end of the experiment.
NCI-60 Human Tumor Cell Lines Screen was performed using the standard one-dose NCI protocol, which is described in more detail at https://dtp.cancer.gov/discovery_development/nci-60/default.htm.
Compounds with GIPRCNT values below 10 were considered active. Activity score was based on GIPRCNT using the following formula: […]
Score is 0 for GIPRCNT values of 100 or above, 50 for GIPRCNT values of 0, and 100 for GIPRCNT values of -100.

Row | SMILES | growth
1 | S=C(SSC(=S)N1CCCCC1)N1CCCCC1 | 88% (inactive)

Same assay, conditions: 10 µM unless noted

Row | SMILES | growth
2 | CC[n+]1c(-c2ccccc2)c2cc(N)ccc2c2ccc(N)cc21 | -2.55% (active)
3 | Oc1cc[c]([Hg][Cl])cc1 | 85.9% (inactive)
4 | CCCCCCCCCCCC1CCCC(C)N1 (stereo not given) | 59.6% (inactive)
5 | CC[C@@]1(O)C[C@H](OC2CC(N(C)C)C(O)C(C)O2)c2c(O)c3c(c(O)c2[C@H]1OC1CC(N(C)C)C(O)C(C)O1)C(=O)c1cccc(O)c1C3=O (stereo not given in full) | -21.9% (active)
6 | CC(=O)O[C@H]1C[C@@H]2OC3C=C(C)CCC3(C)[C@@]1(C)[C@@]21CO1 (stereo not given in full) | -8.47% (active) and -17.4% (active)
7 | COc1ccccc1/C=C(/C)[N+](=O)[O-] | 83% (inactive) and 98.7% (inactive)
8 | Oc1cccc2cccnc12 | 72.3% (inactive) and 99.1% (inactive) and 106% (inactive)
9 | CC[C@@]1(O)C(=O)OCc2c1cc1n(c2=O)Cc2cc3ccccc3nc2-1 | -31.6% (active)
10 | CCC(=O)OC1CCn2c1nc1c2C(=O)C(C)=C(N2CC2)C1=O (stereo not given) | -24.2% (active)
11 | Cc1cc(N=Nc2ccccc2C)ccc1N | 74.9% (inactive)
12 | CN1CCN(c2ccc([N+](=O)[O-])c3no[n+]([O-])c23)CC1 | -95.6% (active)
13 | CC1=C(CO)C2=C(C)C3(CC3)[C@@](C)(O)C(=O)C2=C1 | 2.57% (active)
14 | CC1=C2C(=O)[C@H]3[C@@H](CC=C4C[C@@H](O)CC[C@@]43C)[C@@H]2CC[C@]12O[C@@H]1C[C@H](C)CN[C@H]1[C@H]2C | 107% (inactive)
15 | NCCc1ccc(OCc2ccccc2)c(OCc2ccccc2)c1 | 44.3% (inactive)
16 | Cc1c(N)nc([C@H](CC(N)=O)NC[C@H](N)C(N)=O)nc1C(=O)N[C@H](C(=O)N[C@H](C)[C@@H](O)[C@H](C)C(=O)N[C@H](C(=O)NCCc1nc(-c2nc(C(=O)NCCC[S+](C)C)cs2)cs1)[C@@H](C)O)C(OC1OC(CO)C(O)C(O)C1OC1OC(CO)C(O)C(OC(N)=O)C1O)c1cnc[nH]1 (stereo not given in full) | 58.4% [2.5 µM] (inactive)
17 | COc1cccc2c1cc([N+](=O)[O-])c1c(C(=O)O)cc3c(c12)OCO3 | 60.2% (inactive) and 96.7% (inactive)
18 | COC1=C(C)C(=O)C2=C(C1=O)C(CO)N1C(C#N)C3CC4C(C1C2N1CCOC41)N3C (stereo not given) | -9.96% (active)
19 | COc1ccc(OC)c(/C=C/[N+](=O)[O-])c1 | -27.2% (active)
20 | COC1CC(CC2CCC(C)C(C(C)C(=O)O)O2)OC2(OC(C)(C3CCC(C)(C4OC(C5OC(O)(CO)C(C)CC5C)CC4C)O3)CC2C)C1C (stereo not given) | 3.01% (active)
21 | C[C@]12CC[C@H](O)CC1=CC[C@@H]1[C@@H]2CC[C@]2(C)C(=O)CC[C@@H]12 | 101% (inactive)
22 | CCOC(=O)C(NC(=O)C(Cc1ccc(N(CCCl)CCCl)cc1)NC(C)=O)C(C)C (stereo not given) | 73.7% (inactive)
23 | CC[C@](O)(C(=O)O)c1cc2n(c(=O)c1CO)Cc1cc3ccccc3nc1-2 | 1.58% (active)
24 | Cc1ccc(C(=O)OC(C(=O)O)C(OC(=O)c2ccc(C)cc2)C(=O)O)cc1 (stereo not given) (tested in a mixture with another compound) | 54.3% (inactive)
25 | CC[C@@]1(O)C[C@H](OC2CC(N(C)C)C(OC3CC(O)C(OC4CCC(=O)C(C)O4)C(C)O3)C(C)O2)c2c(cc3c(c2O)C(=O)c2c(O)ccc(O)c2C3=O)[C@H]1C(=O)OC (stereo not given in full) | -38.3% (active)
26 | O=C1c2ccccc2C(=O)C(Cl)C1Cl (stereo not given) | 83% (inactive)
27 | CCC1(O)CC(OC2CC(N(C)C)C(OC3CC4OC5CC(=O)C(C)OC5OC4C(C)O3)C(C)O2)c2c(cc3c(c2O)C(=O)c2c(O)ccc(O)c2C3=O)C1C(=O)OC (stereo not given) | -18.4% (active)
28 | C[C@H]1CCC/C=C/[C@@H]2C[C@H](O)C[C@H]2[C@H](O)/C=C/C(=O)O1 | 20.6% (inactive)
29 | CO[C@H](/C(C)=C/C=C/C(C)=C/c1coc(C)n1)[C@H](C)[C@H]1C[C@@H](O)[C@@]2(C)O[C@H]2/C=C/[C@@H](C)[C@@H]2C[C@@H](CC(=O)O2)C[C@H]2O[C@@H]2C(=O)O1 | 3.46% (active)

Same assay, conditions: 100 µM

Row | SMILES | growth
30 | S=C(SSC(=S)N1CCCCC1)N1CCCCC1 | -43.7% (active)
